Experimental data reported in PubChem BioAssay (Tox21).
“And” between values parts separate entries of the source, which are not always exact repeats. Equal entries are not always repeated. Results filed as inconclusive are left out. Where a call stands in place of a potency, no number is given. The source holds several records for some structures; these can differ, active in one and inactive in another. The source made the active and inactive calls. Unless noted, calls come from the whole dose curve; as a rule, active = well fitted curve in the direction sought with a large enough effect in the repeat runs; inconclusive = weak or mixed curves; inactive = no such curve, though single readings can be large; an effect the other way counts as inactive or inconclusive.

Legend:
[1] = target: Retinoic acid receptor RXR-alpha (Homo sapiens) (UniProt P19793); experiment: qHTS assay to identify small molecule agonists of the RXR signaling pathway (AID 1159527; calls by dose curve; note: nearly all actives have a fitted effect of over 35% in size; note: potency is the fitted concentration of half-maximal effect)
How it was run: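 Reporter activation is measured as beta-lactamase activity via FRET substrate cleavage (emission 460/530 nm) in HEK 293T cells expressing an RXR-alpha-driven bla construct, following 16 hr compound exposure at 37 C.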

[2] = qHTS assay to identify small molecule agonists of the RXR signaling pathway - cell viability counter screen (AID 1159529); note: series mostly up to about 77 µM; nearly all actives have a fitted effect of over 50% in size
How it was run: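 Tox21 10K compounds were tested for cytotoxicity against GeneBLAzer RXR-alpha HEK 293T cells grown in 2% charcoal-stripped FBS. Exposure lasted 16 hr at 37 C, 5% CO2; viability read by CellTiter-Glo luminescence.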

[3] = qHTS assay to identify small molecule antagonists of the retinoic acid receptor (RAR) signaling pathway (AID 1159552; note: nearly all actives have a fitted effect of over 50% in size)
How it was run: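 Overnight-plated C3RL4 reporter cells get compound, then retinol to 1 uM final; plates sit 6 hr at 37 C, 5% CO2. A luciferase reagent is added and light output recorded after 30 min at room temperature.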

[4] = qHTS assay to identify small molecule agonists of the retinoic acid receptor (RAR) signaling pathway (AID 1159553); note: potency is the fitted concentration of half-maximal effect
How it was run: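 Activation of retinol signaling was monitored via a RARE luciferase reporter in C3RL4 cells. After 6 hr compound treatment at 37 C, detection reagent was added for 30 min at room temperature before luminescence reading.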

[5] = qHTS assay to identify small molecule antagonists of the estrogen related receptor (ERR) signaling pathway - cell viability counter screen (AID 1224818);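 note: series mostly up to about 46 µM; viability measured after 17.5 h of compound exposure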
How it was run: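 In the same ERR cell assay, compound-treated wells (17.5 h, 37 C) were multiplexed with a fluorogenic viability reagent, CellTiter-Fluor, read after 30 min to flag cytotoxic substances.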

[6] = qHTS assay to identify small molecule antagonists of the estrogen related receptor signaling pathway with the pleiotropic PPARgamma coactivator (PGC) cell viability counter screen (AID 1224822; note: series mostly up to about 46 µM)
How it was run: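 Compounds in DMSO, with positive and negative controls, were applied to PGC/ERR cells (2,000/well) and left 17.5 h at 37 C before CellTiter-Fluor detection.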

[7] = qHTS assay to identify small molecule antagonists of the estrogen related receptor (ERR) signaling pathway from Tox21 library - cell viability counter screen (AID 1224834); note: nearly all actives have a fitted effect of over 30% in size; note: potency is the fitted concentration of half-maximal effect
How it was run: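 CellTiter-Fluor fluorescence measured; ERR cells; 17.5 h compound incubation at 37 C; 30 min reagent step.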

[8] = target: Luciferin 4-monooxygenase (Photinus pyralis) (UniProt P08659); experiment: qHTS assay to identify small molecule inhibitors of firefly luciferase (AID 1224835); note: nearly all actives have a fitted effect of over 25% in size; note: potency is the fitted concentration of half-maximal effect
How it was run: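 Biochemical qHTS: compounds run as interplate titrations against purified firefly enzyme, with D-luciferin and ATP each at its KM concentration. Light output recorded by CCD imaging.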

[9] = qHTS assay to identify small molecule agonists of the constitutive androstane receptor (CAR) signaling pathway - cell viability counter screen (AID 1224836); note: series mostly up to about 92 µM; nearly all actives have a fitted effect of over 45% in size
How it was run: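 Fluorescence from CellTiter-Fluor indicates live cells after 23 h exposure. The human hepatoma line expresses hCAR and a CYP2B6-2.2kb reporter. Incubation medium contains 0.75 uM PK11195 (final).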

[10] = qHTS assay to identify small molecule antagonists of the constitutive androstane receptor (CAR) signaling pathway - cell viability counter screen (AID 1224837); note: series mostly up to about 92 µM; nearly all actives have a fitted effect of over 45% in size
How it was run: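 Using CellTiter-Fluor, viability is scored in HepG2 cells stably carrying hCAR and a 2.2kb CYP2B6 reporter after 23 hr compound exposure across 15 concentrations, with CITCO present at 50 nM.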

[11] = qHTS assay to identify small molecule antagonists of the estrogen related receptor signaling pathway with the pleiotropic PPARgamma coactivator (PGC) from Tox21 10K library - cell viability counter screen (AID 1224840; active = well fitted cell-killing curve with a large enough effect in the repeat runs, not every such curve was filed as active; note: nearly all actives have a fitted effect of over 40% in size)
How it was run: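 Here the PGC/ERR cells serve as a cytotoxicity control: they are exposed to compounds for 17.5 hours at 37 C, and live-cell signal is quantified using CellTiter-Fluor fluorescence.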

[12] = qHTS assay to identify small molecule antagonists of the retinoid acid receptor (RAR) signaling pathway - cell viability counter screen (AID 1159551); note: nearly all actives have a fitted effect of over 35% in size
How it was run: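 Seed C3RL4 cells; next day add compound, then retinol to 1 uM final; incubate 6 h at 37 C; add CellTiter-Glo; read luminescence after 30 min at RT.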

[13] = target: Nuclear receptor subfamily 1 group I member 3 (Homo sapiens) (UniProt Q14994); experiment: qHTS assay to identify small molecule antagonists of the constitutive androstane receptor (CAR) signaling pathway (AID 1224838);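 note: HepG2 cells stably expressing hCAR with CYP2B6 luciferase reporter stimulated by CITCO; nearly all actives have a fitted effect of over 40% in size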
How it was run: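 Reporter luminescence was quantified after 24 h exposure of hCAR/CYP2B6-2.2kb double-stable HepG2 cells to compounds at 15 concentrations in the presence of 50 nM CITCO final.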

[14] = target: Nuclear receptor subfamily 1 group I member 3 (Homo sapiens) (UniProt Q14994); experiment: qHTS assay to identify small molecule agonists of the constitutive androstane receptor (CAR) signaling pathway (AID 1224839); note: nearly all actives have a fitted effect of over 15% in size; note: potency is the fitted concentration of half-maximal effect
How it was run: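 Stable hCAR/CYP2B6-2.2kb HepG2 line in DMEM with 10% FBS; compounds (15 concentrations) and 0.75 uM PK11195 final, 24 h at 37 C/5% CO2, then ONE-Glo luminescence after 30 min.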

[15] = qHTS assay to identify small molecule antagonists of the estrogen related receptor (ERR) signaling pathway (AID 1224819;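 note: luminescence from an ERR-driven luciferase reporter measured with One-Glo reagent; series mostly up to about 46 µM; nearly all actives have a fitted effect of over 50% in size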)
How it was run: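 qHTS in ERR cells, 2,000/well, 1536 format. Cpd (DMSO) added after 6 h settle, 18 h 37 C. One-Glo luminescence, 30 min RT.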

[16] = qHTS assay to identify small molecule agonists of the estrogen related receptor (ERR) signaling pathway (AID 1224820)
How it was run: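 Cells: ERR line from NTP, 2,000/well. Pre-incubation 6 h, 37 C/5% CO2. Compound (DMSO) pin transfer, 18 h 37 C. One-Glo, 30 min RT, luminescence.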

[17] = test system: estrogen-related receptor alpha (ERRalpha) with PGC-1alpha coactivator, human; experiment: qHTS assay to identify small molecule antagonists of the estrogen related receptor signaling pathway with the pleiotropic PPARgamma coactivator (PGC) (AID 1224821; calls by dose curve;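 note: series mostly up to about 46 µM; lower luminescence signal means antagonism of PGC/ERR signalling; nearly all actives have a fitted effect of over 50% in size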)
How it was run: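 Luminescent read-out (One-Glo, 30 min at room temperature) following 18 h treatment of PGC/ERR cells at 37 C with compounds delivered in DMSO. Cells had settled 6 h at 37 C/5% CO2 before dosing.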

[18] = qHTS assay to identify small molecule agonists of the estrogen related receptor signaling pathway with the pleiotropic PPARgamma coactivator (PGC) (AID 1224823)
How it was run: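 Steps: plate PGC/ERR cells at 2,000 cells/well; incubate 6 h, 37 C/5% CO2; pin-transfer compounds (DMSO); incubate 18 h, 37 C; add One-Glo; 30 min RT; read luminescence.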

[19] = qHTS assay to identify small molecule antagonists of the estrogen related receptor signaling pathway with the pleiotropic PPARgamma coactivator (PGC) from Tox21 10K library (AID 1224841; call rule not given here)
How it was run: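 Each well held 2,000 PGC/ERR cells, pre-incubated six hours (37 C, 5% CO2). Test substances in DMSO were added by pin tool and left for 18 h at 37 C before luciferase detection by One-Glo.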

[20] = qHTS assay to identify small molecule agonists of the estrogen related receptor signaling pathway with the pleiotropic PPARgamma coactivator (PGC) from Tox21 10K library (AID 1224842); note: nearly all actives have a fitted effect of over 15% in size
How it was run: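 PGC/ERR reporter cell line, 2,000 cells per well, incubated 6 h at 37 C before 23 nL compound in DMSO was added. After 18 h at 37 C, One-Glo luminescence read following 30 min at room temperature.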

Luciferin 4-monooxygenase (Photinus pyralis), sequence (P08659 whole entry, looked up): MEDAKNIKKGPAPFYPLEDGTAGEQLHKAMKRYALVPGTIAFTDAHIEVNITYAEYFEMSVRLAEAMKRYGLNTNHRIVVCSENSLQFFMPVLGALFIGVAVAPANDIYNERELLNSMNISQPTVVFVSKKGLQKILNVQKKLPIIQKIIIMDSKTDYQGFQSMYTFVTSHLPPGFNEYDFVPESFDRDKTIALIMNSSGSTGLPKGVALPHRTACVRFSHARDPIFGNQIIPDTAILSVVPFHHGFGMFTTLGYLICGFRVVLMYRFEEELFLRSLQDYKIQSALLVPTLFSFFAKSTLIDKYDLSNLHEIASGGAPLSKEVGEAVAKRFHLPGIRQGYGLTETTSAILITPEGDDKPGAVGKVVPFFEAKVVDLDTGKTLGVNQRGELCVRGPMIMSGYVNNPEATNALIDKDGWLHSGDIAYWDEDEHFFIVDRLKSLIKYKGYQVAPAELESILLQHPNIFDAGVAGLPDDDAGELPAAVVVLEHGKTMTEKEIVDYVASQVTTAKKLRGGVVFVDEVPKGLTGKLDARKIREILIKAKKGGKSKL
Nuclear receptor subfamily 1 group I member 3 (Homo sapiens), sequence (Q14994 whole entry, looked up): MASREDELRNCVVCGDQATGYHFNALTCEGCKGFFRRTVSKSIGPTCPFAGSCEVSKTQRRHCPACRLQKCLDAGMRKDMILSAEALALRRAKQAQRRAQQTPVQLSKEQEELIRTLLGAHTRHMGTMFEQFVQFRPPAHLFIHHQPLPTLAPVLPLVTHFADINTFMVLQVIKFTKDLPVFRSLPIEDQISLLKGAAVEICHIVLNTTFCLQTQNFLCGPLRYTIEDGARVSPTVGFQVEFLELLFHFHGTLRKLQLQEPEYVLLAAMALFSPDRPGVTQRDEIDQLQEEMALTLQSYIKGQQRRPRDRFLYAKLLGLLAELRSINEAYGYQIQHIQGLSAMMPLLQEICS
Retinoic acid receptor RXR-alpha (Homo sapiens), sequence (P19793 whole entry, looked up): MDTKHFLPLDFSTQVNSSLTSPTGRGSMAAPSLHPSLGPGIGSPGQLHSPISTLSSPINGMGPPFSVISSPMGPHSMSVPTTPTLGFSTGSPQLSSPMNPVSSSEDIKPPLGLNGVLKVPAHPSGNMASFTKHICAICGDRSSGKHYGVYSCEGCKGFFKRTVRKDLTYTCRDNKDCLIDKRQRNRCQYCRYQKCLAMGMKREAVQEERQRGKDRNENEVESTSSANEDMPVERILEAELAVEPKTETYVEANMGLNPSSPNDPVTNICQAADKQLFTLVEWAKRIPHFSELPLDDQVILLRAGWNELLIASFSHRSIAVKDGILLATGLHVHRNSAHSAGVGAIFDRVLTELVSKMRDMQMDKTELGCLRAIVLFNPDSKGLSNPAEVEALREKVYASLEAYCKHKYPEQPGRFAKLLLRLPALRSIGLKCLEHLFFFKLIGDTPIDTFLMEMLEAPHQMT

Structure (SMILES)	Potency [1]	outcome [2]	Potency [3]	Potency [4]	outcome [5]	outcome [6]	Potency [7]	Potency [8]	Potency [9]	Potency [10]	Potency [11]	outcome [12]	Potency [13]	Potency [14]	outcome [15]	outcome [16]	outcome [17]	outcome [18]	Potency [19]	Potency [20]
Cc1cccc(C)c1NC(=O)CN1CCCC1=O	inactive	inactive	inactive	inactive	inactive	inactive	inactive	inactive	inactive	inactive	inactive									
O=C(O)C1C(C(=O)O)C2(Cl)C(Cl)=C(Cl)C1(Cl)C2(Cl)Cl (stereo not given)	inactive	inactive					inactive	inactive	inactive	inactive	inactive	inactive	inactive	inactive						
O=C(O)CCCc1ccc(N(CCCl)CCCl)cc1	inactive	inactive					inactive	inactive	inactive	inactive	inactive	inactive								
C[C@H]1C(=O)O[C@@H]2CCN3CC=C(COC(=O)[C@](C)(O)[C@]1(C)O)[C@H]23	inactive	inactive	inactive	inactive			inactive	inactive	inactive	inactive	inactive	inactive								
NNc1ccccc1	inactive	inactive						inactive	inactive	inactive	inactive	inactive	inactive	48 µM (active) and 68.5 µM (active)						
O=C(O)COc1ccccc1	inactive	inactive					inactive	inactive	inactive	inactive	inactive	inactive	inactive	inactive						
c1ccc2c(c1)CCCC2	inactive	inactive					inactive	inactive	inactive	inactive	inactive	inactive	inactive	inactive						
CN(C)CCC#N	inactive	inactive	inactive	inactive			inactive	inactive	inactive	inactive	inactive	inactive								
O=C/C=C/c1ccccc1	inactive	inactive	inactive	inactive and 34.4 µM (active)			inactive	inactive and 44.8 µM (active)	inactive	inactive	inactive		inactive	inactive						
CNCC(O)c1ccc(O)cc1 (stereo not given)	inactive	inactive	inactive	inactive	inactive	inactive	inactive	inactive	inactive	inactive	inactive		inactive	inactive	inactive	inactive	inactive	inactive	inactive	inactive
Nc1ccc(N)cc1	inactive	inactive	inactive	34.4 µM (active) and 23.7 µM (active)			30.8 µM (active) and 30.6 µM (active) and inactive	40.1 µM (active) and 35.6 µM (active)			inactive	inactive	inactive	21.8 µM (active) and 21.7 µM (active) and inactive						
CCOC(=O)CC(SP(=O)(OC)OC)C(=O)OCC (stereo not given)	inactive	inactive	inactive	inactive			inactive	inactive	inactive	inactive	inactive		inactive	inactive						
Cl/C=C/Cl	inactive	inactive	inactive	inactive			inactive	inactive	inactive	inactive	inactive	inactive								
Cc1cc(O)ccc1Cl	inactive and 12.3 µM (active)	inactive	inactive	inactive			inactive	inactive	inactive	inactive	inactive	inactive							inactive	inactive
CC(C)CCCCCCOC(=O)c1ccccc1C(=O)OCCCCCCC(C)C	inactive	inactive					inactive	inactive	inactive	inactive	inactive	inactive	inactive	inactive						
Nc1ncc([N+](=O)[O-])s1	inactive	inactive	inactive	inactive			49 µM (active) and inactive	inactive	inactive	inactive	inactive	inactive							inactive	inactive
[N-]=[N+]=CC(=O)OC[C@H](N)C(=O)O	inactive	inactive	inactive	inactive			inactive	inactive	inactive	inactive	inactive	inactive							inactive	inactive
Clc1cnc(Oc2ccc(Oc3ncc(Cl)cc3Cl)cc2)c(Cl)c1	inactive	inactive	inactive	inactive	inactive	inactive	inactive	inactive	inactive	inactive	inactive		inactive	inactive						
C/C=C/c1ccc2c(c1)OCO2	inactive	inactive	inactive	inactive			inactive	inactive	inactive	inactive	inactive		inactive	inactive						
Nc1cc(Cl)cc(Cl)c1	inactive	inactive	inactive	inactive			inactive	inactive	inactive	inactive	inactive		inactive	inactive						
CC12CC1(C)C(=O)N(c1cc(Cl)cc(Cl)c1)C2=O (stereo not given)	inactive	inactive					inactive	inactive	inactive	inactive	inactive		inactive	inactive						
COP(=S)(OC)Oc1ccc(SC)c(C)c1	inactive	inactive	inactive	19.3 µM (active)			inactive		inactive	inactive	inactive		inactive	60.4 µM (active) and 54.5 µM (active) and 23.7 µM (active)						
Cc1ccc(O)c(C)c1	inactive	inactive	inactive	inactive			inactive	inactive	inactive	inactive	inactive								inactive	inactive
